Experiment [1] addresses human Thromboxane A2 Receptor (TXA2), TBXA2R (gene 6915) (UniProt P21731). Briefly: NVS_GPCR_hTXA2: NovaScreen (NVS) G Protein-Coupled Receptor Assay for human Thromboxane A2 Receptor (TXA2) (AID 2283282).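 Further: actives reduce bound radioligand signal relative to DMSO baseline.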 In outline: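 Cell-free radioligand binding on membrane protein from human platelets; radioligand displacement read by filter-based scintillation counting after 1 h. Primary screen in duplicate at 25 uM, actives then run in concentration series; loss of signal versus DMSO.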

Experiment [2] concerns the target human Adenosine A2a Receptor (AdoRA2a), ADORA2A (gene 135) (UniProt P29274). The experiment in a line: NVS_GPCR_hAdoRA2a: NovaScreen (NVS) G Protein-Coupled Receptor Assay for human Adenosine A2a Receptor (AdoRA2a) (AID 2283256). In short, it runs like this:
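Radioligand displacement on HEK293-derived membrane protein, cell-free; filter-based scintillation counting 1.5 hours after dosing, loss of signal vs DMSO. Single-point duplicate screen at 25 uM, actives retested in concentration series.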

In experiment [3] the target is D(1A) dopamine receptor (Homo sapiens) (UniProt P21728). Briefly: NVS_GPCR_hDRD1: NovaScreen (NVS) G Protein-Coupled Receptor Assay for human Dopamine Receptor D1 (DRD1) (AID 2283269). In short, it runs like this:
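Cell-free radioligand binding to human DRD1 from HEK293 membranes, read 1 h after dosing by filter-based scintillation counting. Loss of signal versus DMSO baseline marks displacement. Primary screen at 25 uM single concentration in duplicate; actives followed up in concentration series.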

Experiment [4] addresses sheep Cyclooxygenase-1 (Cox1), PTGS1 (gene 443551) (UniProt P05979). Briefly: NVS_ENZ_oCOX1: NovaScreen (NVS) Enzymatic Assay for sheep Cyclooxygenase-1 (Cox1) (AID 2283239).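 Further: actives reduce cyclooxygenase activity so potencies are for inhibitors.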 In outline: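 Cell-free colorimetric assay of enzyme activity in a native extract of ovine seminal vesicles. Absorbance was read 0.66 hour after compound addition. Loss of signal relative to the DMSO negative control was scored, with actives from the 25 uM duplicate primary screen retested in concentration series.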

For experiment [5], the target named is guinea pig Opioid, Kappa 1 Receptor (OpiateK), OPRK1 (gene 100135587) (UniProt P41144). Briefly: NVS_GPCR_gOpiateK: NovaScreen (NVS) G Protein-Coupled Receptor Assay for guinea pig Opioid, Kappa 1 Receptor (OpiateK) (AID 2283252).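 Further: active means reduced radioligand binding relative to DMSO.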 In outline: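 Guinea pig cerebellar membranes, radioligand displacement with filter-based scintillation counting, 2 h after dosing. Primary screen single concentration 25 uM in duplicate; actives retested in concentration series; loss of binding fitted versus DMSO.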
Chain of guinea pig Opioid, Kappa 1 Receptor (OpiateK), OPRK1 (gene 100135587) (P41144 whole entry, looked up): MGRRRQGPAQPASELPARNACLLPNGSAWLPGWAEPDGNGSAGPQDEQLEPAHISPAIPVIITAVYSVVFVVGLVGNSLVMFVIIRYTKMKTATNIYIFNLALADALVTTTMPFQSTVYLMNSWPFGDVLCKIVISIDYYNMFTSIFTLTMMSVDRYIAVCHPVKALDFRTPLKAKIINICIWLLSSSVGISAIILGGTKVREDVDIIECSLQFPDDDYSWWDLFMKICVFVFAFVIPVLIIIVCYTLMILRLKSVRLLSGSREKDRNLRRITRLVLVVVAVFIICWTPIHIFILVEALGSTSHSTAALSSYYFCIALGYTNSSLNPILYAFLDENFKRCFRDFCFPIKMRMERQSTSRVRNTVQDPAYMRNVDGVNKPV

For experiment [6], the target named is human Phosphoinositide 3-kinase alpha (PI3Ka), PIK3CA (gene 5290) (UniProt P42336). The experiment in a line: NVS_ENZ_hPI3Ka: NovaScreen (NVS) Enzymatic Assay for human Phosphoinositide 3-kinase alpha (PI3Ka) (AID 2283196). In outline:
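Fluorescence/mobility-shift readout of substrate conversion by recombinant enzyme, 1 h post-dosing. Primary screen in duplicate at 25 uM; actives (e.g. ≥30% inhibition) retested in singleton concentration-response, top concentration 50 uM.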

For experiment [7], the target named is human Adenosine A1 Receptor (AdoRA1), ADORA1 (gene 134) (UniProt P30542). Briefly: NVS_GPCR_hAdoRA1: NovaScreen (NVS) G Protein-Coupled Receptor Assay for human Adenosine A1 Receptor (AdoRA1) (AID 2283254). In outline: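 Membranes from human cortical tissue were incubated with radioligand and test chemical for 1 hour, then filtered and counted. Activity was taken as signal loss relative to DMSO, screened at 25 uM in duplicate before concentration-response follow-up.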
Chain of human Adenosine A1 Receptor (AdoRA1), ADORA1 (gene 134) (P30542 whole entry, looked up): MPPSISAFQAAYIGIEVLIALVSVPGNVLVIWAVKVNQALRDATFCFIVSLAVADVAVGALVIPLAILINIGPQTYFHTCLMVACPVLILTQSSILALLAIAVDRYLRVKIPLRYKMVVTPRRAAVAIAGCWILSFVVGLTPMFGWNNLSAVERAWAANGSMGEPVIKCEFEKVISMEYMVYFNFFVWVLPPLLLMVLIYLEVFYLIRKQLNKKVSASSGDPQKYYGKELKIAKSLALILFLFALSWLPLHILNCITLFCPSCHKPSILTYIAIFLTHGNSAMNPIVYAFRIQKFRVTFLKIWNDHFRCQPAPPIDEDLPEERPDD

Records with an inconclusive call do not appear. Active and inactive are the calls of the source. How the source made its calls: active means hit-call score of the fitted dose curve at least 0.9, where 1 is the maximum; inconclusive means response in the unintended direction; inactive means score below 0.9.

A word on the AC50: it is the concentration at which the activity in the assay is half-maximal.

Chain of D(1A) dopamine receptor (Homo sapiens) (P21728 whole entry, looked up): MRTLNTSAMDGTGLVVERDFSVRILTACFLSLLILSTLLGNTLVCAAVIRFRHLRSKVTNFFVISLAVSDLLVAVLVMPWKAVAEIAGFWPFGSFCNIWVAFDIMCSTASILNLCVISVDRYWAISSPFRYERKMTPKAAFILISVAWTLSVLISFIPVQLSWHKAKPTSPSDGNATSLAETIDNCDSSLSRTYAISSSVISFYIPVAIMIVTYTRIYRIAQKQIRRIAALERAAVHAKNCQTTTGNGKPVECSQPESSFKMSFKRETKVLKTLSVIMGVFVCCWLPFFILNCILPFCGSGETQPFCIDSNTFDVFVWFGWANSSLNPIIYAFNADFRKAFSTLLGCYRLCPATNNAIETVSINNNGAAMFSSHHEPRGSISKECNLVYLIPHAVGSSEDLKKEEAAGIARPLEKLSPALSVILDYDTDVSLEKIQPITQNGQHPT
Chain of human Thromboxane A2 Receptor (TXA2), TBXA2R (gene 6915) (P21731 whole entry, looked up): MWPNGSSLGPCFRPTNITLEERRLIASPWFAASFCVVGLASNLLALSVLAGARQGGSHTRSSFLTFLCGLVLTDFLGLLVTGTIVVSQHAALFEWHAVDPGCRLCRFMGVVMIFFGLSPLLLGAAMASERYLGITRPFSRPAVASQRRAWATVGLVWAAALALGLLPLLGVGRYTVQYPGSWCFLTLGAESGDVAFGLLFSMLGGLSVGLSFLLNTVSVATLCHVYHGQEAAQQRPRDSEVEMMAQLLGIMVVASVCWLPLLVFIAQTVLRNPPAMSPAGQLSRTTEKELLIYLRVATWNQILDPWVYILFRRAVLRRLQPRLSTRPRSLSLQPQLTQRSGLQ
Chain of sheep Cyclooxygenase-1 (Cox1), PTGS1 (gene 443551) (P05979 whole entry, looked up): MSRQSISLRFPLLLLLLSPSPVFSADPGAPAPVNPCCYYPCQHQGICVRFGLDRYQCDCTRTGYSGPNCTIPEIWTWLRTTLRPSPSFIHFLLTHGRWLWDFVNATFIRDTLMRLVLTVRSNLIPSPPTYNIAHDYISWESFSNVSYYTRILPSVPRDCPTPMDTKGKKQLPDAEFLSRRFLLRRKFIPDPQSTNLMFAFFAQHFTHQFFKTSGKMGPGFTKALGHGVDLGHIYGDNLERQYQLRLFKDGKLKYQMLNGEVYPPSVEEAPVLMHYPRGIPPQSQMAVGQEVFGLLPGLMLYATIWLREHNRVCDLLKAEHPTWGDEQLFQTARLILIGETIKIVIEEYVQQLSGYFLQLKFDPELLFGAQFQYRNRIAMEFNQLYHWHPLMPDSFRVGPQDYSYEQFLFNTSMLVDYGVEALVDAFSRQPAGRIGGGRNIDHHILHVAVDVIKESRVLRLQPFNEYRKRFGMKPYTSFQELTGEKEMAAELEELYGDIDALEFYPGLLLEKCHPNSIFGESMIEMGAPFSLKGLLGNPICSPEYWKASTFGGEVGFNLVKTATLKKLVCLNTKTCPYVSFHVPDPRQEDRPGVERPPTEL
Chain of human Phosphoinositide 3-kinase alpha (PI3Ka), PIK3CA (gene 5290) (P42336 whole entry, looked up): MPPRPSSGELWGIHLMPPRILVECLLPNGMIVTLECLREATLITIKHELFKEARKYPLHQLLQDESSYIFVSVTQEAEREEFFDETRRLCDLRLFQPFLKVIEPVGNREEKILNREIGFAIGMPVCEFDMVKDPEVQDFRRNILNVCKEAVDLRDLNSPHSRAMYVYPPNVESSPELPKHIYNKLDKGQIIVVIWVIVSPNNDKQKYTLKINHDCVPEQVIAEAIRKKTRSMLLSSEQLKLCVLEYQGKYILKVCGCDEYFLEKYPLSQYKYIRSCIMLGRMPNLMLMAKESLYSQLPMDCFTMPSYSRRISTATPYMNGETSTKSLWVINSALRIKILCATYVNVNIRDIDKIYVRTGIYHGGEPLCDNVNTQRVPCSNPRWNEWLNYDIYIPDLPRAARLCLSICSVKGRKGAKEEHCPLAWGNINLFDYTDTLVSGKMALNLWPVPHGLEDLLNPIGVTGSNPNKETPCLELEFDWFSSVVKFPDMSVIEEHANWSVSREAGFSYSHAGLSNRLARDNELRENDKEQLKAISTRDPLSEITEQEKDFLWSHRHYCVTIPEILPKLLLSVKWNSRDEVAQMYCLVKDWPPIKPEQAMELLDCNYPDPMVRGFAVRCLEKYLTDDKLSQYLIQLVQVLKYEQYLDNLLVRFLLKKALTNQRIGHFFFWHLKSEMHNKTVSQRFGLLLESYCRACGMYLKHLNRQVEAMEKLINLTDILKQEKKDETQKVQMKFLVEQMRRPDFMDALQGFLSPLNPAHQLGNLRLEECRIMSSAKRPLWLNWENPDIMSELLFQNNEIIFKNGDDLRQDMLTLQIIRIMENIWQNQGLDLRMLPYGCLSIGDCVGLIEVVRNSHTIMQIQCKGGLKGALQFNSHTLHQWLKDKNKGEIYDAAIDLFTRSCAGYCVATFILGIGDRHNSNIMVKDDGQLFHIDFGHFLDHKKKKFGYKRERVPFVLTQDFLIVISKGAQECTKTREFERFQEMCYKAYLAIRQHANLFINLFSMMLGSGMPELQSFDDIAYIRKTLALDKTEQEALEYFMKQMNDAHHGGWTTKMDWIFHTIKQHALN
Chain of human Adenosine A2a Receptor (AdoRA2a), ADORA2A (gene 135) (P29274 whole entry, looked up): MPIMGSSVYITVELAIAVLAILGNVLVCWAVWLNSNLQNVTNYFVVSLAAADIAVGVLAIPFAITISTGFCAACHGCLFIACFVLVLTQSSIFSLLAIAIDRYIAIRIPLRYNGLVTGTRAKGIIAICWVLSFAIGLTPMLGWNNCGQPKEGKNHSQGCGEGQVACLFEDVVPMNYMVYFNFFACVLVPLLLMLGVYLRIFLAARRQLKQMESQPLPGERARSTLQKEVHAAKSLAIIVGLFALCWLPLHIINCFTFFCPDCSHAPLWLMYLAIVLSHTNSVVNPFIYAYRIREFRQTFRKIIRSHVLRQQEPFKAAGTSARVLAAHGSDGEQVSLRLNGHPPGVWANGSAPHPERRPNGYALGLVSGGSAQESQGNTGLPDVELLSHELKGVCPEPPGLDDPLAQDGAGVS

On to `CCCCC1C(=O)N(c2ccccc2)N(c2ccccc2)C1=O`, for which the call in experiment [1] was inactive.
Still for that read-out and setting: under `CCc1cccc(C)c1N(C(=O)CS(=O)(=O)O)C(C)COC` (stereo not drawn) stands “inactive”.
Consider `Cc1c[nH]c(=O)[nH]c1=O`, for which the call in experiment [2] was inactive.
For the molecule `CC(C)CCOCc1ccccc1`, the call in experiment [3] was inactive.
On to `CCCCCCCCCCCC(C)=O`, for which, in experiment [4], the AC50 was 31.9 µM (active).
Consider `CC1=CC=C(C(C)C)CC1`, for which, in experiment [5], the molecule was classed as inactive.
As for `CC/C=C\C/C=C\C/C=C\CCCCCCCC(=O)OC`, the AC50 was 14 µM (active) in experiment [3] and 2.66 µM (active) in experiment [1].
As for `Clc1cccnc1`, the call in experiment [1] was inactive.
For the molecule `C=CC(=O)OCC(C)OCC(C)OCC(C)OC(=O)C=C` (stereo not drawn), the outcome in experiment [6] was inactive.
In the case of `CC1=C(O)C(=O)C(C)O1` (stereo not drawn), the call in experiment [4] was inactive.
Turning to `CCCCCCCCCCCCCc1ccccc1`, the call in experiment [7] and in experiment [3] was inactive.

For the origin of these results see PubChem BioAssay (EPA / NIEHS).
